Experimental data from the supplement of paper PMC11150407.
Structures can show the parent of a compound that is named as a salt. Out of some 2,100 compounds screened, about 180 (8.6%) showed an effect of 50% or more. The list comes from a sample in which strong results are over-represented; it also holds similar structures and randomly drawn compounds.

System: MOLM1 and UCSD/AML1 (averaged)
Assay: cell viability relative to DMSO control (POC); higher = less growth inhibition
Conditions: 1 µM; 72 h
Method: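 Primary viability screen in the 3q26 EVI1-high AML cell lines MOLM1 and UCSD/AML1 (1.5e3 cells/well, 384-well), compounds at 1 uM for 72 h. ATP CellTiter-Glo read-out given as percent of viable cells over DMSO control (POC), averaged over duplicates. DMSO was the negative control and 5 uM etoposide the positive control. This mapping covers the MicroSource Spectrum and Selleck anticancer libraries (drug names).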

SMILES | cell viability
COc1ccc(-c2coc3c(OC)c(OC)cc(O)c3c2=O)cc1 | 101%
C#CCCCCCCCCCCCC(O)CC(O)COC(C)=O (stereo unspecified) | 88.5%
C[C@]12CC[C@@H]3c4ccc(O)cc4CC[C@H]3[C@@H]1CC[C@@H]2O [Estradiol] | 96.7%
C[C@]12CC[C@@H]3c4ccc(O)cc4CC[C@H]3[C@@H]1CC[C@@H]2O | 91.5%
COc1cc2c(cc1O)CC[C@@H]1[C@@H]2CC[C@]2(C)[C@@H](O)CC[C@@H]12 [2-Methoxyestradiol] | 13.7%
COc1ccc2c(c1)CC[C@@H]1[C@@H]2CC[C@]2(C)[C@@H](O)CC[C@@H]12 | 96.8%
CC[C@H](/C=C/[C@@H](C)[C@H]1CC[C@H]2[C@@H]3CCC4=CC(=O)CC[C@]4(C)[C@H]3CC[C@]12C)C(C)C | 108%
CC(=O)CCCCn1c(=O)c2c(ncn2C)n(C)c1=O | 104%
COc1c(O)cc2oc3cc(O)c(CC=C(C)C)c(O)c3c(=O)c2c1CC=C(C)C [alpha-MANGOSTIN] | 95.2%
COc1cc(C(C)=O)cc(OC)c1O | 105%
COC(=O)C[C@H]1C(C)(C)C(=O)[C@@H]2CC3C4=CC(=O)O[C@@H](c5ccoc5)[C@]4(C)CC[C@@H]3[C@@]1(C)C2=O (stereo partly specified) | 98.6%
CCCCOc1ccc(OCCCN2CCOCC2)cc1 | 97.5%
O=C(c1ccc(OCCN2CCCCC2)cc1)c1c(-c2ccc(O)cc2)sc2cc(O)ccc12 | 83.3%
O=C(Cc1ccc(-c2ccc(OCCN3CCOCC3)cc2)cn1)NCc1ccccc1 | 8.82%
O=C(c1ccc(OCCN2CCCCC2)cc1)c1c(-c2ccc(O)cc2)sc2cc(O)ccc12 [Evista (Raloxifene Hydrochloride)] | 95.1%
COC(=O)C(Cc1ccccc1)NC(=O)/C(=C1/OC(=O)C(c2ccccc2)=C1O)c1ccccc1 (stereo unspecified) | 105%
CC1(C)CC[C@]2(C(=O)O)CC[C@]3(C)C(=CCC4[C@@]5(C)CC[C@@H](O)C(C)(C)C5CC[C@]43C)C2C1 (stereo partly specified) | 102%
COc1ccc(-c2coc3cc(O)ccc3c2=O)c(O)c1O | 99.7%
CC(=O)O[C@H]1CC[C@]2(C)[C@H]3CC[C@@]4(C)[C@H](c5ccoc5)OC(=O)[C@H]5O[C@]54[C@]3(C)[C@H](OC(C)=O)C[C@H]2C1(C)C [3beta-ACETOXYDEOXODIHYDROGEDUNIN] | 91.2%
COc1ccc2oc(-c3ccccc3)c(OC)c(=O)c2c1 | 98.7%
COc1ccc(-c2cc(=O)c3c(OC)c(OC)c(OC)cc3o2)cc1OC | 105%

SMILES | cell viability
COc1ccc([C@@H]2CC(=O)c3c(O)cc(O[C@@H]4O[C@H](CO[C@@H]5O[C@@H](C)[C@H](O)[C@@H](O)[C@H]5O)[C@@H](O)[C@H](O)[C@H]4O)cc3O2)cc1O | 92.8%
c1ccc(-c2nn3c(c2-c2ccnc4cc(OCCN5CCOCC5)ccc24)CCC3)nc1 | 94.6%
CC12CCC3C(CC3(C)C)C(C)(CCC1=O)O2 (stereo unspecified) | 103%
C=CCSCC(N)C(=O)O (stereo unspecified) | 121%
CCCCc1nc2cc(/C=C/C(=O)NO)ccc2n1CCN(CC)CC [SB939 (Pracinostat)] | 1.57%
CC1=CC(=O)CC(C)(C)C1(O)/C=C/C(C)=C\C(=O)O (mixture of isomers) [ABSCISIC ACID (cis,trans; +/-)] | 102%
O=Cc1ccccc1O[C@@H]1O[C@H](CO)[C@@H](O)[C@H](O)[C@H]1O | 102%
C[C@H](NC(=O)Cc1cc(F)cc(F)c1)C(=O)N[C@H](C(=O)OC(C)(C)C)c1ccccc1 | 76.1%
COc1cc(OC)c2c(OC)c(-c3ccc4c(c3)OCO4)c(=O)oc2c1 | 101%
COc1cc(OC)c2c(c1)OC(c1ccccc1)CC2=O (stereo unspecified) | 105%
COc1cc2c3cc1Oc1cc(ccc1O)C[C@@H]1c4c(cc(OC)c(O)c4Oc4ccc(cc4)C[C@@H]3N(C)CC2)CC[N+]1(C)C | 100%
NC(=O)Nc1cc(-c2cccc(F)c2)sc1C(=O)N[C@H]1CCCNC1 | 5.84%
CC(=O)O[C@H]1C[C@@H](OC(C)=O)C(C)(C)C2CC(=O)[C@]3(C)C(CC[C@@]4(C)[C@H](C(=O)O)OC(=O)C5OC543)[C@]21C (stereo partly specified) | 89.8%
CC(=O)O[C@H]1C[C@@H](OC(C)=O)C(C)(C)[C@@H]2C[C@@H](OC(C)=O)[C@@]3(C)C4=CC(=O)O[C@@H](c5ccoc5)[C@]4(C)CC[C@@H]3[C@@]12C | 94.5%
COC1=CC(=O)C(O)=C/C1=C\C=C\c1ccccc1 | 95%
Cc1cc(O)cc(O)c1C(=O)O | 115%
NCCC(=O)N[C@@H](Cc1c[nH]cn1)C(=O)O | 89.7%
O=C(O)C1CC([C@@H]2CCCCN2)CN2CCCCC12 (stereo partly specified) | 101%
CC(C)n1nc(-c2ccc3oc(N)nc3c2)c2c(N)ncnc21 | 21.6%
CCN1CCN(Cc2ccc(-c3cc4c(N[C@H](C)c5ccccc5)ncnc4[nH]3)cc2)CC1 | 53.4%
COC(=O)c1c(C)c2c(c(C)c1O)OC(=O)c1c(C)c(Cl)c(O)c(Cl)c1O2 | 108%

SMILES | cell viability
O=C(Cc1cccs1)N[C@@H]1C(=O)N2C(C(=O)[O-])=C(C[n+]3ccccc3)CS[C@H]12 | 96.4%
COC1=CC(=O)C(C(=O)c2ccccc2)=CC1=O | 103%
C[C@]1(c2nc3c(C(N)=O)cccc3[nH]2)CCCN1 [ABT-888 (Veliparib)] | 101%
Cc1ccc(C(=O)Nc2ccc(S(=O)(=O)O)c3cc(S(=O)(=O)O)cc(S(=O)(=O)O)c23)cc1NC(=O)c1cccc(NC(=O)Nc2cccc(C(=O)Nc3cc(C(=O)Nc4ccc(S(=O)(=O)O)c5cc(S(=O)(=O)O)cc(S(=O)(=O)O)c45)ccc3C)c2)c1 | 111%
Cc1ccc(NC(=O)c2cccc(C(C)(C)C#N)c2)cc1Nc1ccc2ncn(C)c(=O)c2c1 | 42.7%
COC(=O)Nc1ccc(-c2nc(N3CCOCC3)c3cnn(C4CCN(C(=O)OC)CC4)c3n2)cc1 | 25.9%
c1ccc2c(-c3cnn4cc(-c5ccc(N6CCNCC6)cc5)cnc34)ccnc2c1 | 37.8%
NC1(C(=O)O)CCCC1 | 93.7%
CC/C(=C(\c1ccccc1)c1ccc(OCCN(C)C)cc1)c1ccccc1 | 105%
CC/C(=C(\c1ccccc1)c1ccc(OCCN(C)C)cc1)c1ccccc1 [Tamoxifen Citrate (Nolvadex)] | 53.6%
COc1cc(C(=O)NCc2ccc(OCCN(C)C)cc2)cc(OC)c1OC | 97.1%
CN(C)Cc1c(C(=O)NCCOc2ccc(C(=O)NO)cc2)oc2ccccc12 | 1.01%
C=CCSCC=C | 97.3%
CCCc1cc(OC)c2c(c1)OCO2 | 90.2%
C[C@H](NC(=O)Cc1cc(F)cc(F)c1)C(=O)N[C@@H]1C(=O)N(C)c2ccccc2-c2ccccc21 | 101%
COc1c(C)c2c(c(O)c1C/C=C(\C)CCC(=O)O)C(=O)OC2 [Mycophenolic (Mycophenolate)] | 42.4%
COC1=C(OC)C(=O)C(C/C=C(\C)CC/C=C(\C)CC/C=C(\C)CC/C=C(/C)CC/C=C(\C)CC/C=C(\C)CC/C=C(\C)CC/C=C(\C)CC/C=C(\C)CCC=C(C)C)=C(C)C1=O | 85.7%
COc1c(C)c2c(c(O)c1C/C=C(\C)CCC(=O)OCCN1CCOCC1)C(=O)OC2 [Mycophenolate mofetil (CellCept)] | 53%
COc1c(C)c2c(c(O)c1C/C=C(\C)CCC(=O)O)C(=O)OC2 | 44%
C=C[C@@]1(C)CC(=O)[C@@]2(O)[C@](C)(O1)[C@@H](O)[C@@H](O)C1C(C)(C)CC[C@H](O)[C@@]12C (stereo partly specified) | 98.8%
COc1ccc(C(=O)O)c(O)c1OC | 97.8%

SMILES | cell viability
COc1ccc([C@H]2COc3c(ccc(O)c3OC)C2)c(OC)c1O | 116%
CC(C=CC(=O)NO)=CC(C)C(=O)c1ccc(N(C)C)cc1 (stereo unspecified) [Trichostatin A (TSA)] | 1.52%
O=C(Cn1ccnc1[N+](=O)[O-])NCCO | 94.5%
Cc1csc(-c2nnc(Nc3ccc(Oc4ncccc4-c4ccnc(N)n4)cc3)c3ccccc23)c1 | 51.5%
N=C1C=CC(=C(c2ccc(N)cc2)c2ccc(N)cc2)C=C1 | 82.5%
CN(C)c1ccc(C(=C2C=CC(=[N+](C)C)C=C2)c2ccc(N(C)C)cc2)cc1 | 0.942%
CCCCCCCCCCCCCc1ccco1 | 97.1%
C[C@H](CCC(=O)O)[C@H]1CC[C@H]2[C@@H]3CC[C@@H]4CCCC[C@]4(C)[C@H]3CC[C@]12C | 98.9%
C[C@@H]1O[C@@H](O[C@H]2[C@H](O[C@H]3CC[C@@]4(C)[C@@H](CC[C@]5(C)[C@@H]4CC=C4[C@@H]6CC(C)(C)CC[C@]6(C(=O)O[C@@H]6O[C@H](CO[C@@H]7O[C@H](CO)[C@@H](O[C@@H]8O[C@@H](C)[C@H](O)[C@@H](O)[C@H]8O)[C@H](O)[C@H]7O)[C@@H](O)[C@H](O)[C@H]6O)CC[C@]45C)[C@]3(C)CO)OC[C@H](O)[C@@H]2O)[C@H](O)[C@H](O)[C@H]1O | 89.5%
COCC[n+]1c2c(n(Cc3cnccn3)c1C)C(=O)c1ccccc1C2=O [YM155 (Sepantronium Bromide)] | 3.93%
CC(C)CCC[C@@H](C)[C@H]1CC[C@H]2[C@@H]3CC=C4CC(=O)CC[C@]4(C)[C@H]3CC[C@]12C | 87.5%
COC(=O)c1c(OC)cc2c(c1C)Oc1c(Cl)c(O)c(Cl)c(C)c1C(=O)O2 | 107%
OC(Cn1cncn1)(Cn1cncn1)c1ccc(F)cc1F | 95.1%
Cc1c(NC(=O)OC[C@@H]2COCCN2)cn2ncnc(Nc3ccc4c(cnn4Cc4cccc(F)c4)c3)c12 | 119%
C=C1C2CC[C@@]3(C)[C@H](c4ccoc4)OC(=O)C[C@]13O[C@H]1CC(=O)C(C)(C)[C@H](C(O)C(=O)OC)[C@@]21C (stereo partly specified) | 99.4%
O=C(CNC(=O)c1ccc(Cl)cc1)NO | 107%
CC(C)C[C@H](NC(=O)CNC(=O)c1cc(Cl)ccc1Cl)B(O)O [Ixazomib (MLN2238)] | 1.39%
CC(C)C[C@H](NC(=O)CNC(=O)c1cc(Cl)ccc1Cl)B1OC(=O)C(CC(=O)O)(CC(=O)O)O1 | 1.16%
